Results on 28 compounds are retold here after PubChem BioAssay (NCATS).

Inconclusive results are not listed. A call without a number means that no potency is given here. Calls of active or inactive are those of the source. Calls come from the whole dose curve; as a rule, active = well fitted cell-killing curve with a large enough effect; inconclusive = small, poorly fitted or top-dose-only effect, or effect the other way; inactive = no such curve, though single readings can be large or run the other way. Numbered stars: 1 amine (or outer) side, 2 acyl side, 3 side chain; on linkers, the order of the positions; unused ones are H or OH. Bridge positions count the residues as written; N and C are the ends. Square brackets hold non-standard residues; d marks the D form. Peptide text beside a SMILES is read from it. I, II: the chains in the order shown. Actinocin(9to1) = Cc1c2oc3c(C)ccc(C(=O)[*:1])c3nc-2c(C(=O)[*:2])c(N)c1=O; NMeV = CN[C@H](C(=O)O)C(C)C; Sar = CNCC(=O)O
Potency is the fitted concentration of half-maximal effect.

This experiment is described as follows: qHTS of pediatric cancer cell lines to identify multiple opportunities for drug repurposing: Confirmatory screen for OHS-50 cells (AID 1347128).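 Note: compound exposure lasted 48 h at 37 degrees C; nearly all actives have a fitted effect of over 55% in size.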 As to conditions: OHS-50 osteosarcoma cells viability; series mostly up to 45.9 µM. An excerpt: Drug repurposing or repositioning has been offered as a strategy for drug development in oncology programs. This approach has special potential for childhood cancers and other rare or orphan diseases, where the expected return on new drug development has been a disincentive to pharmaceuticals.
In this project we exploit the poly-pharmacology of drugs to discover new indications via phenotypic screening of a panel of 19 well-characterized cell lines derived from solid tumors seen in children and adolescents. The goal is to identify approved drugs with previously unrecognized anticancer properties that has the potential to reveal new mechanisms and biological processes involved in carcinogenesis or drug resistance. We employed a titration-based paradigm (quantitative high-throughput screening or qHTS), where all compounds were tested at multiple concentrations for their effect on cell viability. Concentration-response curves (CRCs) were derived directly from the primary screen, and both potency and efficacy values were used to identify compounds with robust bioactivity profiles. We screened the NIH Chemical Genomics Center (NCGC) Pharmaceutical Collection (NPC) and Mechanism Interrogation Plate (MIPE) small molecule collections of approved and investigational compounds against these cell lines; and measured metabolically active cells after 48 hours of compound treatment as a proxy for cell viability.
Assay Submitter: Nathalia J. Martinez, National Center for Advancing Translational Sciences, National Institutes of Health, Rockville, MD, USA; email: natalia.martinez@nih.gov
[1] Shen, M et al. Quantitative high-throughput phenotypic screening of pediatric cancer cell lines identifies multiple opportunities for drug repurposing. Oncotarget 2017 Dec 19;9(4):4758-4772. PMID 29435139.
The cells were obtained from University of North Carolina (UNC), Pediatric Preclinical Testing Program (PPT), and Coriell Institute (CI).
qHTS cell viability assay:
Cells were assayed in growth media at a density of 500-1,000 cells/well. Five microliters of cells were dispensed into 1,536-well, white, solid-bottom, TC-treated plates (Greiner Bio One) using a multidrop dispenser and incubated at 37 degrees C, 5% CO2, under a humidified atmosphere for 5 hours. Twenty-three nanoliters of compounds and controls (neutral control DMSO or positive control bortezomib at final concentration of 2.3 µM) were subsequently transferred by Kalypsys pintool. For primary screens, the MIPE collection was tested at 11-point dilutions (final concentrations range from 0.78 nM to 46 µM) and the NPC collection at 8-point dilutions (final concentrations range from 0.59 nM to 46 µM). Compounds tested in follow-up screens were assayed at 11-point dilutions. Cells were incubated for 48 hours, followed by addition of 3 µL of CellTiter-Glo (Promega). After a 15 min incubation at room temperature, samples were analyzed for luminescence intensity using a ViewLux High-throughput CCD imager equipped with clear filters.
As for `C[C@]12CCC(=O)C=C1CC[C@H]1[C@@H]3CC[C@](O)(C(=O)CO)[C@@]3(C)C[C@H](O)[C@@]12F`, the Potency entry is “inactive”.
As for `CC1(C)O[C@@H]2C[C@H]3[C@@H]4C[C@H](F)C5=CC(=O)CC[C@]5(C)[C@H]4[C@@H](O)C[C@]3(C)[C@]2(C(=O)CO)O1`, the entry is “inactive”.
In the case of `CC(C)(C(=O)c1cccnc1)c1cccnc1` it was “inactive”; in that of `CC(=O)OCC(=O)[C@@]1(OC(C)=O)[C@@H](C)C[C@H]2[C@@H]3C[C@H](F)C4=CC(=O)C=C[C@]4(C)[C@@]3(F)[C@@H](O)C[C@@]21C`, “inactive”.
As for `CN(C)C(=S)SC(=S)N(C)C`, the entry is “inactive”; as for `CCOc1ccc2nc3cc(N)ccc3c(N)c2c1`, “inactive”; as for `NC(CO)(CO)CO`, “inactive”.
With `CC(=O)OCC(=O)[C@@]1(O)CC[C@H]2[C@@H]3CCC4=CC(=O)C=C[C@]4(C)[C@H]3[C@@H](O)C[C@@]21C`, the Potency entry was “inactive”.
In the case of `COc1cc(C=C2CCC/C(=C\c3ccc(O)c(OC)c3)C2=O)ccc1O` it was 16.5 µM (active); in that of `OC[C@H]1O[C@@H](n2cnc3c(=S)nc[nH]c32)[C@H](O)[C@@H]1O`, 2.33 µM (active).
In the case of `Cc1c2oc3c(C)ccc(C(=O)N[C@@H]4C(=O)N[C@H](C(C)C)C(=O)N5CCC[C@H]5C(=O)N(C)CC(=O)N(C)[C@@H](C(C)C)C(=O)O[C@@H]4C)c3nc-2c(C(=O)N[C@@H]2C(=O)N[C@H](C(C)C)C(=O)N3CCC[C@H]3C(=O)N(C)CC(=O)N(C)[C@@H](C(C)C)C(=O)O[C@@H]2C)c(N)c1=O` (I: T[dV]P[Sar][NMeV] / II: T[dV]P[Sar][NMeV]; ester I:1-I:C, II:1-II:C; linker I:N-II:N via Actinocin(9to1)) it was 0.0293 µM (active); in that of `COc1cccc2c1C(=O)c1c(O)c3c(c(O)c1C2=O)C[C@@](O)(C(=O)CO)C[C@@H]3O[C@H]1C[C@H](N)[C@H](O)[C@H](C)O1`, 14.7 µM (active).
In the case of `C[C@]12C=CC(=O)C=C1CC[C@@H]1[C@@H]2[C@@H](O)C[C@@]2(C)[C@H]1CC[C@]2(O)C(=O)CO` it was “inactive”; in that of `NC(=O)CC[C@@H]1NC(=O)[C@H](Cc2ccccc2)NC(=O)[C@H](Cc2ccc(O)cc2)NC(=O)CCSSC[C@@H](C(=O)N2CCC[C@H]2C(=O)N[C@@H](CCCN=C(N)N)C(=O)NCC(N)=O)NC(=O)[C@H](CC(N)=O)NC1=O`, “inactive”; in that of `CCCCC(=O)O[C@]1(C(=O)CO)CC[C@H]2[C@@H]3CCC4=CC(=O)CC[C@]4(C)[C@H]3[C@@H](O)C[C@@]21C`, “inactive”.
For `CCCCCCC[N+](CC)(CC)CCCCc1ccc(Cl)cc1`, the Potency was 23.3 µM (active).
In the case of `C[C@]12C=CC(=O)C=C1[C@@H](F)C[C@@H]1[C@@H]2[C@@H](O)C[C@@]2(C)[C@H]1CC[C@]2(O)C(=O)CO` it was “inactive”; in that of `CC(=O)OCC(=O)[C@@]12N=C(C)O[C@@H]1C[C@H]1[C@@H]3CCC4=CC(=O)C=C[C@]4(C)[C@H]3[C@@H](O)C[C@@]12C`, 1.31 µM (active); in that of `C[C@H]1C[C@H]2[C@@H]3CCC4=CC(=O)C=C[C@]4(C)[C@@]3(Cl)[C@@H](O)C[C@]2(C)[C@@]1(O)C(=O)CO`, “inactive”.
Turning to `COCc1c(C(C)C)nc(C(C)C)c(/C=C/[C@@H](O)C[C@@H](O)CC(=O)O)c1-c1ccc(F)cc1`, the Potency is 0.465 µM (active).
As for `CCCC(=O)O[C@]1(C(=O)CO)CC[C@H]2[C@@H]3CCC4=CC(=O)CC[C@]4(C)[C@H]3[C@@H](O)C[C@@]21C`, the entry is “inactive”; as for `CC1(C)O[C@@H]2C[C@H]3[C@@H]4CCC5=CC(=O)CC[C@]5(C)[C@@]4(F)[C@@H](O)C[C@]3(C)[C@]2(C(=O)CCl)O1`, “inactive”.
In the case of `C[n+]1c2cc(N)ccc2cc2ccc(N)cc21` (tested in a mixture with another compound) it was 9.27 µM (active); in that of `C[C@@H]1C[C@H]2[C@@H]3CCC4=CC(=O)C=C[C@]4(C)[C@@]3(F)[C@@H](O)C[C@]2(C)[C@H]1C(=O)CO`, “inactive”.
In the case of `Oc1ccc(O)cc1` it was “inactive”.
As for `C=C1C[C@H]2[C@@H]3C=C(C)C4=CC(=O)CC[C@]4(C)[C@H]3CC[C@]2(C)[C@@]1(OC(C)=O)C(C)=O`, the Potency entry was “inactive”.
Regarding `CCCCC(CC)CN=C(N)NC(N)=NCCCCCCN=C(N)NC(N)=NCC(CC)CCCC` (stereo not drawn), the Potency was 13.1 µM (active).
As for `CC(=O)Oc1ccc2c(c1)CC[C@@H]1[C@@H]2CC[C@]2(C)[C@@H](O)CC[C@@H]12`, the entry is “inactive”.
